Screening data deposited in PubChem by several laboratories.
Only some compounds are listed: those with a hit (about 5.6% of all), similar ones and a draw of the others.
ALR inh – inhibitors of human ALR sulfhydryl oxidase, primary screen, biochemical, H2O2 detection, HRP-luminol luminescence, single point; inhibition, % (concentration not given with the values); 3.8% of 290,000 active; purified ALR, DTT oxidation; FAD-linked sulfhydryl oxidase ALR (Homo sapiens), P55789; AID 485317, 2010;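 active = mean replicate inhibition above about 79%, with every replicate also reaching it, limit read from the data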
PfM18AAP inh-1 – PfM18AAP inhibitors, malaria aminopeptidase, primary screen, biochemical, QFRET, recombinant enzyme; H-Glu-NHMec fluorogenic cleavage; inhibition, % at 7.35 µM; M18 aspartyl aminopeptidase (Plasmodium falciparum 3D7); 1.2% of 290,000 active;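 active = inhibition above the campaign mean inhibition over all tested compounds plus 3 SD, cut at about 28% in these data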;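 note: 0% = plate median of test compound wells and 100% = 2 mM ZnCl2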
PfG6PD inh – PfG6PD enzyme inhibitors, primary screen, biochemical, fluorescence intensity, uHTS; glucose-6-phosphate dehydrogenase-6-phosphogluconolactonase (Plasmodium falciparum 3D7); PfGluPho enzyme, NADPH resazurin-diaphorase fluorescence; inhibition, % at 20 µM; 0.78% of 350,000 active; AID 504690, 2011;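 active = inhibition reaching at least a set limit at 20 µM in the primary screen, cut at about 59% in these data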;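 note: 0% = DMSO wells with substrate and 100% = DMSO wells lacking glucose-6-phosphate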
H9c2 protect – cardioprotection against H2O2-induced cell death, primary screen, uHTS, H9c2 cells, ATPLite luminescence | H9c2 cardiomyocytes, H2O2 injury protection, 2 h | 0.63% of 360,000 active | protection from H2O2 cell death, % at 20 µM | AID 588492, 2011;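 active = compounds giving at least 50% protection of heart cells from peroxide-induced death in the single-dose screen, raw or plate-pattern-corrected value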;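 note: 0% = DMSO wells with peroxide and 100% = DMSO wells without peroxide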
PHOSPHO1 inh – PubChem AID 1565 | recombinant PHOSPHO1, absorbance phosphatase assay | 1.1% of 290,000 active | Phosphoethanolamine/phosphocholine phosphatase (Homo sapiens), Q8TCT1 | inhibition, % at 13.3 µM; in the data active = inhibition above about 60%
Target sequence (Q8TCT1 whole entry, looked up): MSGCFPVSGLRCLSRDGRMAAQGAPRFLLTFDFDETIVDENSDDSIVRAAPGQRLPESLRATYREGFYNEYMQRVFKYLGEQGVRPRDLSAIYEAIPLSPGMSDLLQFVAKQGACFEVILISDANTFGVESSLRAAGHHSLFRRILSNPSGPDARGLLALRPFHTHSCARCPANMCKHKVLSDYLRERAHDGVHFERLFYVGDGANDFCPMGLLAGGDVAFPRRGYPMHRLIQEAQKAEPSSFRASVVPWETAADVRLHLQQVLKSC
PfM18AAP inh-2 – PfM18AAP inhibitors, malaria aminopeptidase, confirmation, biochemical, QFRET, recombinant enzyme, triplicate; 28% of 2,400 active; inhibition, % at 7.35 µM; shares compounds with PfM18AAP inh-1; H-Glu-NHMec fluorogenic cleavage; AID 2170, 2009;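 active = mean inhibition over replicate wells above the hit cutoff set for the earlier primary screen, cut at about 29% in these data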;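 note: 0% = median of test compound wells and 100% = 2 mM ZnCl2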
CTSL1 counter – cathepsin L1 inhibitors, retest, confirmation, counter-screen for PFM18AAP inhibitor project, biochemical, QFRET, triplicate; shares compounds with PfM18AAP inh-1; purified cathepsin L1, Z-Leu-Arg-MCA fluorescence; inhibition, % at 5.96 µM; 2,400 tested, under 10 active; AID 2178, 2009;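 active = average inhibition across replicates above the hit cutoff set in the earlier primary screen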;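 note: 0% = median of test compound wells and 100% = Z-Phe-Ala-diazomethylketone 1 µM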
Target sequence (P07711 whole entry, looked up): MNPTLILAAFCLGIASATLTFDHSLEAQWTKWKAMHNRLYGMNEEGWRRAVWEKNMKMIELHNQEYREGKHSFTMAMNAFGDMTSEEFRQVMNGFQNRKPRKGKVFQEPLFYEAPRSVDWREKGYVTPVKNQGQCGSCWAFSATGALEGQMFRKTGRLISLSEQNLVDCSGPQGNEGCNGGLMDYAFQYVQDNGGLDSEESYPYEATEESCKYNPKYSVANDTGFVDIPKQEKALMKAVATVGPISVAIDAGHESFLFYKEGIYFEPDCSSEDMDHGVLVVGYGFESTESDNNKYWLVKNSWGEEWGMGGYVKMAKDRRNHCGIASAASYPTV
* marks the source's active call; other numbers are inactive results; ? = inconclusive; · = not tested or not shown.

SMILES	ALR inh	PfM18AAP inh-1	PfG6PD inh	H9c2 protect	PHOSPHO1 inh	PfM18AAP inh-2	CTSL1 counter
CCCCNC(=O)NNc1nc(Cl)cc(C)c1C#N	?	54*	32	-17	30	45*	0
CCC1CCC2(CC1)NC(CO)(CO)CO2 (stereo not given)	-2	-1	-7	2	13	·	·
Cc1cccc(N2CCN(C(=O)Cn3sc4nc(C)cc(C)c4c3=O)CC2C)c1 (stereo not given)	95*	49*	105*	-32	15	17	-3
CCC(C)NCCOCCOc1ccc(C)cc1Br (stereo not given)	-9	32*	2	8	31	-26	-1
Cc1nc(NN)c2c3c(sc2n1)COC(C)(C)C3	-1	58*	22	2	24	16	-7
Nc1c(C(=O)Nn2cnnc2)cc([N+](=O)[O-])cc1[N+](=O)[O-]	-18	63*	·	·	-24	56*	4
O=C(NCc1ccccc1)C1CCC(=O)N(CCN2CCOCC2)C1 (stereo not given)	-3	-1	-12	3	40	·	·
O=C1C(C2=NC(c3ccccn3)C3C(=O)N(c4ccccc4)C(=O)C23)=C(O)c2ccccc21 (stereo not given)	-3	71*	-9	16	24	-30	2
NNC(=O)c1ccc([N+](=O)[O-])c(CS(=O)(=O)c2ccc(Cl)cc2)c1	-6	-16	6	11	35	·	·
Cc1ccc(NC(=O)NN2CCN(C)CC2)cc1C	-16	2	-7	2	28	·	·
Cc1c(NS(=O)(=O)c2ccccc2)c(=O)n(-c2ccccc2)n1C	-7	-10	3	-3	-20	·	·
CCN(CC)C(=O)c1cccc(-c2csc(C(C)(NC(C)=O)c3ccc(OC)cc3)n2)c1 (stereo not given)	·	·	·	-1	·	·	·
COc1cccc(/C=N/Nc2ccnc(=O)[nH]2)c1O	14	43*	-23	24	42	-12	2
O=C(/C=C1\SC(=O)NC1=O)Nc1ccc(F)cc1	97*	36*	3	2	20	-56	7
O=[N+]([O-])c1ccc(N/N=C/c2ccc[nH]2)cc1	72	35*	81*	-9	90*	-31	4
COc1ccc(/C=C2\CCC/C(=C\C=N\N(C)C)C2=O)cc1	-18	13	12	-27	20	·	·
CC1CCCN(C(=O)c2nn(C)c3c2CSc2ccccc2-3)C1 (stereo not given)	40	42*	52	3	7	2	-1
Cc1ccc(C(=O)CSc2ccccn2)cc1	9	44*	38	-6	83*	-26	-6
N#CC1=C(N)Oc2cc3ccccc3cc2C1c1cccnc1 (stereo not given)	-18	-2	10	-2	-7	·	·
N#CC1=C(N)NC(=S)C(C(N)=O)C1c1ccc([N+](=O)[O-])cc1 (stereo not given)	68	48*	42	-2	-5	35*	7
CN(Cc1ccccc1)C(=O)c1cc(-c2ccc(Br)cc2)on1	·	5	15	-6	-23	·	·
O=C(CC1CCCC1)Nc1ccc2c(c1)CCC2	-4	46*	13	2	34	-30	-5
COCc1[nH]nc2c1C(c1ccc(OC)c(OC)c1)C(C#N)=C(N)O2 (stereo not given)	23	7	-7	4	-6	·	·
OCC[C@@H]1C[C@H](O)[C@@H](O)[C@]2(Cc3ccccc3CCO2)O1	0	5	-10	-3	0	·	·
COC(=O)Cc1ccc(O)c(N)c1	95*	54*	-4	10	21	61*	0
SMILES	ALR inh	PfM18AAP inh-1	PfG6PD inh	H9c2 protect	PHOSPHO1 inh	PfM18AAP inh-2	CTSL1 counter
COc1ccc(NC(=S)Nn2cnnc2)c(OC)c1	0	72*	36	-8	27	80*	-3
S=C(NNC(=S)Nc1ccccc1)Nc1ccccc1	2	50*	8	-9	1	1	-1
Fc1cccc(F)c1CSc1nc2ccccc2[nH]1	66	4	8	-9	-8	·	·
COc1ccc(-c2cc(-c3ccccc3)nc(NN)n2)cc1OC	33	34*	0	17	40	5	3
O=[N+]([O-])c1ccccc1NC(=S)N/N=C/c1ccc(O)c(O)c1	70	59*	0	40	-58	40*	1
C#CCOCCOCCOCCNc1nc(N2CCN(C(=O)[C@H](CCCCN)n3cc(C(N)COC(=O)C(F)(F)F)nn3)CC2)nc(N2CCN(C(=O)[C@H](CCCCN)n3cc(C(N)CC(C)C)nn3)CC2)n1 (stereo not given in full)	·	·	·	·	18	·	·
O=C(O)CC1(CC(=O)NCc2ccncc2)CCCCC1	-3	6	-7	4	24	·	·
Cc1ccc(NC(=O)CS(=O)(=O)c2cn(C)c3ccccc23)c(C)c1	-2	·	16	1	31	·	·
O=C1NC(=O)C(c2ccccc2[N+](=O)[O-])=C1Nc1ccc(O)c(Cl)c1	99*	40*	52	4	15	-81	-4
Cc1cccc(OCC(=O)O/N=C(\N)c2ccncc2)c1	-7	0	1	5	23	·	·
C[C@H]1CN([C@@H](C)CO)C(=O)c2cc(-c3ccccc3F)cnc2O[C@@H]1CN(C)C(=O)NC1CCCCC1	·	·	18	3	·	·	·
Oc1ccc(/C=N/Nc2cccc(Cl)n2)c(O)c1	·	58*	56	-7	·	57*	7
N#CCC(=O)N/N=C1\CCCCC1C1CCCCC1 (stereo not given)	6	44*	-1	3	6	-29	-6
O=S(=O)(Nn1cnnc1)c1ccc(F)cc1	4	42*	-7	1	15	48*	-6
COC(=O)c1ccc(NCc2cc(O)ccc2O)cc1O	·	·	28	-15	·	·	·
Cc1[nH]c2ccccc2c(=O)c1SC(F)(F)C(F)C(F)(F)F (stereo not given)	-19	-4	-14	-6	24	·	·
S=c1nc(-c2ccco2)[nH][nH]1	99*	44*	29	23	98*	10	-2
N#Cc1c(SCC(=O)Nc2nncs2)sc2c(O)cc(=O)[nH]c12	2	53*	16	0	-132	29*	-4
CCOC(=O)c1cnc2ccc(C)cc2c1NCCO	-6	2	32	-3	-17	·	·
Nc1cc(=O)[nH]c(SCC(=O)Nc2ccc(Cl)c(Cl)c2)n1	-7	-12	-11	-3	8	·	·
CCCCC(=O)Nc1ccc(N2CCCC2)cc1	-5	4	30	4	·	·	·
